Screening data: PubChem, several laboratories
C-LANA FP = inhibitors of KSHV C-LANA binding to DNA, primary screen, biochemical, fluorescence polarization, FAM-LBS DNA, MBP-C-LANA, single point; inhibition, % at 9 µM; 340,000 compounds, 0.078% hits; Kaposi's sarcoma herpesvirus LANA C-terminal domain (residues 932-1162) DNA binding;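 active = highest replicate inhibition at or above 60% at 9 µM, even if other replicates fall short; inactive = all replicates below 60% inhibition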
Cardiac RTF inh = cardiac RTF calcium sensitivity inhibitors, primary screen, biochemical, IANBD-TnC fluorescence, EC70 calcium; inhibition, % at 7.15 µM; IANBD-labeled cardiac RTF, Ca2+ fluorescence; Troponin I, cardiac muscle (Homo sapiens) + Troponin T, cardiac muscle (Homo sapiens) + …; 340,000 compounds, 0.12% hits;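 active = inhibition above the mean inhibition of all tested compounds plus 3 SD, cut at about 17% in these data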;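 note: assay run at fixed EC70 calcium of 1.6 mM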
eLon inh = inhibitors of E. coli Lon protease, primary screen, biochemical, fluorescence polarization | purified E. coli Lon protease | inhibition, % at 7.94 µM | AID 602123, 2011 | 360,000 compounds, 0.42% hits | P0A9M0; in the data active = inhibition above about 13%, passing the limit was not always enough
Target sequence (P0A9M0 whole entry, looked up): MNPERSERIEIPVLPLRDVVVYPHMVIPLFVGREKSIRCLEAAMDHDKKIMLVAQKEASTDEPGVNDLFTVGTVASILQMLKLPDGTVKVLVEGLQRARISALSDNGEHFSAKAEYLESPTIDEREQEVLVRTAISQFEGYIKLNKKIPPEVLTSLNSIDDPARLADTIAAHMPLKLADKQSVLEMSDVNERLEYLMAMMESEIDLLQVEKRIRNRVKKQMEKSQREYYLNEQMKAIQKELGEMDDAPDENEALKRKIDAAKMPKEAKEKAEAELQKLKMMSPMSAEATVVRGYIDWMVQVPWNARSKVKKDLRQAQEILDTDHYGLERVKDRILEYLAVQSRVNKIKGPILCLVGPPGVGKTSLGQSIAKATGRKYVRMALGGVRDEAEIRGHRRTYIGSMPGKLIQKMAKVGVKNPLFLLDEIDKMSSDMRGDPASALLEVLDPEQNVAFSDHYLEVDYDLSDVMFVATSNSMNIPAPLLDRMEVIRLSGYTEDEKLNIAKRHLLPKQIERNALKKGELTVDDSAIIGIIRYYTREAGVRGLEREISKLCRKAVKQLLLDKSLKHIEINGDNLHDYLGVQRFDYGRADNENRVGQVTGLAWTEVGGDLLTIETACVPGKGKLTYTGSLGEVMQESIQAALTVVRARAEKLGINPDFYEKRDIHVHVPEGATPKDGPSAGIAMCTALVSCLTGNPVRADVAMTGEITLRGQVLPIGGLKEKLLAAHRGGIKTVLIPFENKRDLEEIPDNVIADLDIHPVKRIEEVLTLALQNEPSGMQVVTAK
RTF Ca sens act = cardiac RTF calcium sensitivity activators, primary screen, biochemical, IANBD-TnC fluorescence, EC20 calcium; Troponin I, cardiac muscle (Homo sapiens) + Troponin T, cardiac muscle (Homo sapiens) + …; IANBD-labeled TnC RTF fluorescence at EC20 calcium; 0% EC20 calcium, 100% full calcium; activation, % at 7.2 µM; 340,000 compounds, 0.24% hits; AID 493008, 2010;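 active = activation above the mean over all tested compounds plus 3 SD, cut at about 30% in these data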;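 note: rise in fluorescence read as greater calcium sensitivity of cardiac thin filaments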
Keap1 Nrf2 FP = Keap1-Nrf2 protein-protein interaction inhibitors, primary screen, biochemical, fluorescence polarization, single point. Kelch-like ECH-associated protein 1 (Homo sapiens), Q14145. inhibition, % at 9.4 µM. 340,000 compounds, 0.15% hits. Keap1 Kelch-Nrf2 peptide fluorescence polarization, 1536-well; in the data active = inhibition above about 12%;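 note: human Keap1 Kelch domain with fluorescein labeled Nrf2 9mer peptide probe; higher means more block of Keap1 binding to Nrf2 peptide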
E coli Lon conf = E. coli Lon protease inhibitor retest, confirmation, biochemical, fluorescence polarization; shares compounds with eLon inh; purified E. coli Lon; 1,400 compounds, 31% hits; inhibition, % at 7.94 µM; in the data active = inhibition above about 16%
Large screens that a line does not name were inactive (follow-up assays come after a bar, where shown). Most compounds without a hit are left out; they make up all but 0.82% or so of the library.

Cc1cc2cc(CNC(=O)NC3CCCCC3)ccc2n1C	none
C=CCn1c(SCC(=O)Nc2sc3c(c2C#N)CCC(C)C3)nc2cc(C(=O)O)ccc2c1=O (stereo unspecified)	eLon inh 47.9 | E coli Lon conf inactive
O=C(COC(=O)c1nc(Cl)ccc1Cl)Nc1ncc(Cl)cc1Cl	eLon inh 77.4 | E coli Lon conf inactive
COC(=O)c1c(C)c2c(C)cc3ccccn3c-2c1C(=O)OC	eLon inh 45.3 | E coli Lon conf inactive
CC(=O)Nc1ccc(N2C(=O)c3cccc4c(O)ccc(c34)C2=O)cc1	eLon inh active, RTF Ca sens act 608.8 | E coli Lon conf active
CCC(NC(=O)Nc1ccc(O)cc1)(C(F)(F)F)C(F)(F)F	eLon inh 15.6 | E coli Lon conf inactive
CC(C(=O)c1ccccc1)[n+]1cccc(Br)c1 (stereo unspecified)	none
COc1cc(C(=O)OCC(=O)N2CCCCCC2)c([N+](=O)[O-])cc1OC	none
CN=c1scc(-c2cccs2)n1/N=C/c1ccc(O)c(O)c1O	eLon inh 28 | E coli Lon conf inactive
Cc1cccc(Cl)c1NC(=O)N1CCCN(c2ncccc2[N+](=O)[O-])CC1	eLon inh 25 | E coli Lon conf inactive
NC1=NC(=O)/C(=C/c2ccc(OCC(=O)O)cc2)S1	none
Cc1cccc(OCC(=O)N2CCN(S(C)(=O)=O)CC2)c1	none
O=C1NC[C@@H](CCCCN2CCN(CCC3CCCCC3)C(=O)C2=O)N(CCC2CCCCC2)C1=O	none (no result: C-LANA FP, Cardiac RTF inh, RTF Ca sens act, Keap1 Nrf2 FP)
CC1CN(Cc2csc(-c3ccc(Cl)cc3)n2)CC(C)O1 (stereo unspecified)	eLon inh 15 | E coli Lon conf inactive
COc1ccc(C(CC(=O)O)NC(=O)COc2cc(C)ccc2C)cc1OC (stereo unspecified)	none (no result: Cardiac RTF inh, RTF Ca sens act)
CC(C)(C)C(=O)COC(=O)c1ccc2c(c1)C(=O)N(Cc1ccco1)C2=O	none
COc1ccc(CN2CCNC(=O)C2CC(=O)NCc2csc(C)n2)c(F)c1 (stereo unspecified)	eLon inh 18.6 | E coli Lon conf inactive
CN1CC=C2C(C#N)=C(N)C(C#N)(C#N)[C@H](c3cccc(Cl)c3)C2C1 (stereo partly specified)	eLon inh 23.4 | E coli Lon conf 16.7
Cc1nc(CNC(=O)CC2C(=O)NCCN2Cc2cccc(Oc3ccccc3)c2)cs1 (stereo unspecified)	none
COC(=O)c1ccc2c(c1)c(-c1ccccc1)c(-c1ccccc1)n2C	none
O=C(O)c1cccc2cc(-c3ccccc3)oc(=O)c12	none
O=C(c1ccc(O)cc1)c1ccc(O)cc1O	none
CC(C)C[C@@H](CN1CCC[C@H]1CN1C(=O)C(=O)NC[C@@H]1Cc1ccc(O)cc1)N1C[C@H](Cc2ccccc2)N(CCc2ccccc2)C(=O)C1=O	eLon inh 10.8 (no result: C-LANA FP, Cardiac RTF inh, RTF Ca sens act, Keap1 Nrf2 FP) | E coli Lon conf inactive
CCN(CC(=O)NCc1ccc(F)cc1)CC(=O)Nc1ccc(Br)cc1F	eLon inh 21.8 | E coli Lon conf inactive
CCOC(=O)c1c(C)oc2c1c(C=NCc1ccccn1)c(O)c1ccccc12	eLon inh 123.6 | E coli Lon conf 134.8
Cc1ccc(S(=O)(=O)N2CCn3cccc3C2C)cc1 (stereo unspecified)	eLon inh 20.6 | E coli Lon conf inactive
O=C(OCc1cn([C@H]2CN(Cc3cccs3)[C@@H](c3ccc(Cl)cc3)C[C@@H]2O)nn1)c1ccccc1	none (no result: C-LANA FP, Cardiac RTF inh, RTF Ca sens act, Keap1 Nrf2 FP)
CCCCn1nc(CC(=O)NCCN(CC)CC)c2ccccc2c1=O	none
Cc1ccccc1Nc1nc(N)[nH]c(=O)c1N=O	eLon inh 25.9 (no result: C-LANA FP, Cardiac RTF inh, RTF Ca sens act, Keap1 Nrf2 FP) | E coli Lon conf inactive
COc1cc(OC)c(OC)cc1CNC(=O)c1cc(S(=O)(=O)N2CCOCC2)ccc1F	none
CN(Cc1ccccc1)C(=O)CN1C(=O)c2ccc([N+](=O)[O-])cc2C1=O	eLon inh 19 | E coli Lon conf inactive
CN1C(=O)N(C)c2ccc(C=O)c3cccc1c23	eLon inh 16 | E coli Lon conf inactive
Cc1ccccc1NC(=O)C1CCCN(c2ncnc3onc(-c4ccc(F)cc4)c23)C1 (stereo unspecified)	eLon inh 16.1 | E coli Lon conf inactive
COC(=O)C1=C(C)NC2=C(C(=O)CCC2)C1c1ccc(-c2ccsc2C(=O)OC)o1 (stereo unspecified)	eLon inh 18.5 (no result: C-LANA FP) | E coli Lon conf inactive
CC(NC(=O)/C(C#N)=C/c1ccc([N+](=O)[O-])o1)c1ccccc1 (stereo unspecified)	none
O=C(NCC(=O)N1CCCC(C(F)(F)F)C1)c1cccs1 (stereo unspecified)	none
NC(=O)C1CCN(c2nc(-c3cccc(N)c3)cs2)CC1	none
Cc1ccc(NC(=O)COc2ccccc2C(N)=O)cc1S(=O)(=O)N1CCCCCC1	eLon inh 22.3 | E coli Lon conf inactive
NC(=O)c1ccc2c(=O)c(O)c(-c3cc(Cl)c(N)c(Cl)c3)[nH]c2c1	eLon inh 52 | E coli Lon conf 19
COc1ccc(N2CCCC2)c(NC(=O)c2ccc([N+](=O)[O-])o2)c1	eLon inh 41.3 | E coli Lon conf inactive
COc1ccc(OC)c(NC(=O)Cc2nn(C)c(=O)c3ccccc23)c1	eLon inh 16.0 | E coli Lon conf inactive
COc1cc([C@@H]2[C@H]3CN(C)CC=C3C(C#N)=C(N)C2(C#N)C#N)cc2c1OCO2	none
COc1ccc(N(CC(O)CN2CCOCC2)S(=O)(=O)c2ccc(C)cc2)cc1 (stereo unspecified)	none
CC1=C(C(=O)N(C)C)CC(CC(=O)NCCN2CCOCC2)C(=O)N1Cc1ccc(F)cc1 (stereo unspecified)	none (no result: C-LANA FP, Cardiac RTF inh, RTF Ca sens act, Keap1 Nrf2 FP)
COc1ccccc1NC(=O)C(C)OC(=O)C1CCN(S(=O)(=O)c2ccccc2C(F)(F)F)CC1 (stereo unspecified)	none
CCOc1ccc(Nc2nc(NCC(=O)O)nc(N)c2[N+](=O)[O-])cc1	eLon inh 19 | E coli Lon conf inactive
C[C@H](CO)N1C[C@H](C)[C@@H](CN(C)C(=O)Nc2ccccc2)Oc2ccc(NC(=O)Cc3ccccc3)cc2C1=O	none
COc1cc(S(=O)(=O)N2CCCCC2)ccc1NC(=O)c1ccccc1Cl	none
CC(C)c1[nH]nc2c1C1(CCN(Cc3ccccc3)CC1)C(C#N)=C(N)O2	eLon inh 29.8 | E coli Lon conf inactive
CCN1C(=O)c2ccccc2S(=O)c2ccc(C(=O)N3CCCCCC3)cc21 (stereo unspecified)	eLon inh 44.8 | E coli Lon conf inactive
Cc1ccc([C@H]2C(C(=O)O)=CC[C@@H](c3ccc(C(C)C)cc3)N2S(=O)(=O)c2ccc(C)cc2)cc1	eLon inh 16.3 | E coli Lon conf inactive
COc1cc(C)ccc1S(=O)(=O)NC(=O)C1(C)CCN1C(=O)c1ccc(C(F)(F)F)nc1C (stereo unspecified)	none (no result: C-LANA FP, Cardiac RTF inh, RTF Ca sens act, Keap1 Nrf2 FP)
COc1cc(C(=O)OCCc2cc3ccccc3c(=O)o2)cc(OC)c1OC	none
O=C(NN1S(=O)(=O)c2ccccc2S1(=O)=O)c1ccc(Br)cc1	none
